Screening results as filed in PubChem.
A3G deaminase: blocks human APOBEC3G single-stranded DNA deamination | recombinant A3G, ssDNA deamination FAM/TAMRA fluorescence | inhibition, % at 20 µM | 330,000 compounds, 0.28% hits;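 active = inhibition of at least 40% at 20 µM, with no more than 30% in the related APOBEC3A deaminase screen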;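 also: plate controls were DMSO wells with A3G for no effect and wells lacking A3G enzyme for full effect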
APOBEC3A inh: human APOBEC3A DNA deaminase inhibition | recombinant A3A, FAM/TAMRA ssDNA deamination fluorescence | inhibition, % at 20 µM | P31941 | 330,000 compounds, 0.41% hits;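 active = at least 40% inhibition at 20 µM here, with at most 30% in a related deaminase screen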;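 also: plate controls were A3A with DMSO for no effect and wells lacking A3A enzyme for full effect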
NPR1 activator: GC-A (human) enzyme activation | HEK293 GC-A cells, cGMP TR-FRET, EC30 ANP; 0% at EC30 ANP, 100% saturating ANP | 370,000 compounds, 0.14% hits | activation, % at 10 µM; in the data active = activation above about 40%
Neddylation inh: cullin neddylation inhibition | TR-FRET cullin neddylation, biochemical | inhibition, % at 25 µM | 360,000 compounds, 0.58% hits | AID 651699; in the data active = inhibition above about 36%
PfG6PD inh: PfG6PD (Plasmodium falciparum) enzyme inhibition. 350,000 compounds, 0.78% hits. PfGluPho enzyme, NADPH resazurin-diaphorase fluorescence. inhibition, % at 20 µM;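 active = inhibition reaching at least a set limit at 20 µM in the primary screen, cut at about 59% in these data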;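 also: 0% = DMSO wells with substrate and 100% = DMSO wells lacking glucose-6-phosphate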
NPR2 activator: GC-B (human) receptor activation. 370,000 compounds, 0.11% hits. P20594. HEK293-GC-B cells, CNP EC30, cGMP TR-FRET; 0% at EC30 CNP, 100% saturating CNP. activation, % at 10 µM;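 active = activation at 10 µM reaching about 35% in either raw or pattern-adjusted values, limit read from the data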
Neddyl inh conf: cullin neddylation inhibition, confirmation | shares compounds with Neddylation inh | AID 652217 | TR-FRET cullin neddylation biochemical assay | 1,800 compounds, 13% hits | calls only at 25 µM; in the data active = inhibition above about 40%;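 also: neddylation substrate is the cullin 1 ring ligase complex with SKP2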
Numbers without * were called inactive; ! = not confirmed by another sample. Shown are actives, neighbours in structure and some others; about 2% of the full set was active somewhere.

Screening CC(=O)c1ccc(-c2ccc(C(=O)NCC(c3ccc(F)cc3)N3CCOCC3)o2)cc1 (stereo unspecified) returned A3G deaminase -1, APOBEC3A inh 1, NPR1 activator -3, Neddylation inh 57*, PfG6PD inh -3, NPR2 activator 0 and Neddyl inh conf active.
Screening Cc1ccc2nc(C(C)(C)C)c(Cc3cccc(F)c3)n2c1 returned NPR1 activator -3, Neddylation inh 40*, NPR2 activator -3 and Neddyl inh conf inactive.
O=C(/C=C/c1ccccc1)OCC(=O)N1CCCC1 was read as A3G deaminase -4, APOBEC3A inh 0, NPR1 activator 0, Neddylation inh -15, PfG6PD inh -7 and NPR2 activator 3.
For CC(C)Cc1nc(N2CCCCC2)c(C#N)c2c1CCC2 the results were A3G deaminase -10, APOBEC3A inh -6, NPR1 activator -4, Neddylation inh 39*, PfG6PD inh -15 and NPR2 activator 1.
`CCOC(=O)Nc1ccc2c(c1)[C@@]1(CC(=O)N(CC(C)C)C1c1ccccc1)C(=O)N2C` (stereo partly specified) gave NPR1 activator 0 and NPR2 activator -1.
`COC(=O)CCSc1nc(N2CCOCC2)c2c(c1C#N)CC(C)(C)OC2` gave A3G deaminase -5, APOBEC3A inh -2, NPR1 activator 24, Neddylation inh -134, PfG6PD inh 22 and NPR2 activator 26.
Screening CN1CCC(C(=O)N2CCCC(C(=O)c3ccc4c5c(cccc35)CC4)C2)CC1 (stereo unspecified) returned A3G deaminase -4, APOBEC3A inh -2, NPR1 activator -1, Neddylation inh 41*, PfG6PD inh -4, NPR2 activator 0 and Neddyl inh conf inactive.
Screening S=c1[nH]c(-c2ccccc2)cn1/N=C/c1ccc(Br)cc1 returned A3G deaminase -7, APOBEC3A inh -2, NPR1 activator 10, Neddylation inh 42*, PfG6PD inh 29, NPR2 activator -5 and Neddyl inh conf inactive.
For CC1(C)CC(=O)C2=C(C1)OC(N)=C(C#N)C2c1cc2c(cc1[N+](=O)[O-])OCO2 (stereo unspecified) the results were NPR1 activator -15, Neddylation inh 39*, PfG6PD inh 21, NPR2 activator -8 and Neddyl inh conf inactive.
Screening O=C(c1cc(N2CCCCC2)nc2ccccc12)N1CCOCC1 returned A3G deaminase -8, APOBEC3A inh -4, NPR1 activator 5, Neddylation inh 43*, PfG6PD inh -3, NPR2 activator 4 and Neddyl inh conf inactive.
Screening COC(=O)[C@]12C[C@H](CC(=O)NCc3ccc(OC)c(OC)c3)C(=O)N(CCC3=CCCCC3)C1=C[C@H](C1CCCC1)O[C@@H]2C returned NPR1 activator -7 and NPR2 activator -8.
`CCn1nnnc1SCC(=O)N1CCN(c2ccccc2)CC1` gave A3G deaminase 0, APOBEC3A inh -1, NPR1 activator 4, Neddylation inh 0, PfG6PD inh -4 and NPR2 activator -4.
For NC(N)=NC(=O)c1nc(Cl)c(N)nc1N the results were A3G deaminase 0, APOBEC3A inh 2, NPR1 activator 16, Neddylation inh 40*!, PfG6PD inh -8, NPR2 activator -4 and Neddyl inh conf inactive.
For N#CC1=C2SCN(Cc3ccccc3)CN2C(=O)CC1c1ccc2c(c1)OCO2 (stereo unspecified) the results were A3G deaminase 4, APOBEC3A inh -5, NPR1 activator 4, Neddylation inh -50, PfG6PD inh 61* and NPR2 activator 0.
For COc1ccc(-c2cc(C(=O)N(C)CC(=O)Nc3ccccc3Br)c3ccccc3n2)cc1OC the results were A3G deaminase -3, APOBEC3A inh 1, NPR1 activator 2, Neddylation inh 47*, PfG6PD inh 7, NPR2 activator -1 and Neddyl inh conf active.
`O=C(NCc1ccccc1)[C@@H]1CCCN1C(=O)[C@H]1CCCN1C(=O)c1ccc(F)c(C(F)(F)F)c1` gave NPR1 activator -7 and NPR2 activator -6.
O=C(CSc1ccccn1)Nc1ccccc1F was read as A3G deaminase -7, APOBEC3A inh -5, NPR1 activator -1, Neddylation inh 14, PfG6PD inh -4 and NPR2 activator 7.
Screening COc1ccc(/C=C/C(=O)NCc2ccccn2)cc1OC returned A3G deaminase 2, APOBEC3A inh -1, NPR1 activator -1, Neddylation inh 28, PfG6PD inh 1 and NPR2 activator 2.
Screening C[C@H](O)[C@@H]1CN2CCc3ccc(-c4ccc5c(c4)OCO5)cc3[C@@H]2C[C@@H]1N(C)C(=O)c1cccc(Cl)c1 returned NPR1 activator 0 and NPR2 activator -9.
For CC(C)C1Oc2cc3oc(=O)ccc3cc2C1=O (stereo unspecified) the results were A3G deaminase -4, APOBEC3A inh 2, NPR1 activator -3, Neddylation inh 46*, PfG6PD inh -20, NPR2 activator -3 and Neddyl inh conf inactive.
`COCCn1c(=N)c(S(=O)(=O)c2ccc(F)cc2)cc2c(=O)n3ccccc3nc21` gave A3G deaminase -5, APOBEC3A inh -4, NPR1 activator 6, Neddylation inh 55*, PfG6PD inh 5, NPR2 activator 3 and Neddyl inh conf inactive.
`COc1ccc(-c2nn(-c3ccccc3)cc2/C=N/Nc2ccc(Cl)c(C(=O)O)c2)cc1OC` gave A3G deaminase -3, APOBEC3A inh -1, NPR1 activator 5, Neddylation inh 44*, PfG6PD inh 8, NPR2 activator 2 and Neddyl inh conf inactive.
Screening CCc1nc(N2CCC3(CC2)OCCO3)c2nnn(Cc3ccccc3)c2n1 returned A3G deaminase -7, APOBEC3A inh -8, NPR1 activator 8, Neddylation inh 3, PfG6PD inh 7 and NPR2 activator 7.
For O=C(O)Cn1cc(/C=N/NC(=O)c2cc3cc(Br)ccc3o2)c2ccccc21 the results were A3G deaminase -8, APOBEC3A inh -7, NPR1 activator 6, PfG6PD inh -17 and NPR2 activator -2.
Screening COc1ccc(C(=O)Nc2ccc(Cl)cc2C(=O)NCc2ccco2)cc1OC returned A3G deaminase -3, APOBEC3A inh -1, NPR1 activator 33, Neddylation inh 27, PfG6PD inh 17 and NPR2 activator 39*.
Screening O=C(CC1CCCC1)N[C@H](C(=O)N1CCC[C@H]1C(=O)NC1CCCC1)c1ccccc1 returned NPR1 activator 1 and NPR2 activator 2.
Screening O=C(O)Cn1nc2c3c(cccc3c1=O)-c1ccccc1-2 returned A3G deaminase -1, APOBEC3A inh 3, NPR1 activator 2, Neddylation inh 54*, PfG6PD inh -16, NPR2 activator 1 and Neddyl inh conf inactive.
